Compound activity (PubChem BioAssay)
This is a sample that favours compounds with a hit; in the whole collection about 4.1% have one here.
DAX1 inh-1 = NR0B1 (DAX1) inhibition; P51843; HEK293 Gal4-DAX1 luciferase reporter, luminescence; inhibition, % at 6.75 µM; 340,000 tested, 0.99% active; AID 504766;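 active = inhibition above the mean over all tested compounds plus 3 SD, cut at about 4.2% in these data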;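 also: inhibition shows as a rise in luminescence from relieved DAX1 repression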
ssDAF-12 act = S. stercoralis DAF-12 activation, primary screen | 370,000 tested, 1% active | AID 652126 | activation, % at 6.8 µM | HEK293 ssDAF-12/GRIP1 lit1-tk-luc reporter, luminescence; % of 3 µM dafachronic acid response;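 active = activation above the mean over all tested compounds plus 3 SD, cut at about 0.9% in these data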
hcDAF-12 act = activates DAF-12 receptor from parasite H. contortus | AID 652067 | 370,000 tested, 1.4% active | HEK293 hcDAF-12 lit1-tk-luc reporter, luminescence; 0% DMSO, 100% Δ7-dafachronic acid | activation, % at 6.8 µM;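 active = activation above the mean of all tested compounds plus 3 SD, cut at about 5.5% in these data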
hgDAF-12 ag = agonists of H. glycines DAF-12 nuclear receptor; 370,000 tested, 1.8% active; activation, % at 6.8 µM; AID 687014; HEK293 GAL4-hgDAF12 UAS-luciferase reporter, agonist luminescence; normalized to butyrate control;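 active = activation above a cutoff set at the mean of all screened compounds plus 3 SD, cut at about 10% in these data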
DAX1 inh-2 = DAX1 (NR0B1) inhibition, primary screen | HEK293T StAR-luciferase reporter, SF-1/DAX-1 repression relief | inhibition, % at 6.8 µM | 370,000 tested, 1.1% active;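 active = inhibition above the mean over all tested compounds plus 3 SD, cut at about 3.6% in these data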;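 also: higher inhibition means more luminescence from relief of DAX-1 repression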
hgDAF12 ag = confirmation of H. glycines DAF-12 agonists; HEK293 GAL4-hgDAF12 luciferase reporter, agonist mode; percent of butyrate response; shares compounds with hgDAF-12 ag; 3,300 tested, 80% active; activation, % at 6.8 µM;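 active = mean activation over triplicate wells above the hit cutoff derived from the earlier primary screen, cut at about 11% in these data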
LXR ag 2 = LXR-beta agonism as DAF-12 counter-screen | shares compounds with hgDAF-12 ag | HEK293 Gal4-LXR luciferase reporter, 24 h | activation, % at 6.8 µM | 3,300 tested, under 10 active | AID 743051;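 active = mean activation of the triplicate above a set limit carried over from the primary screen, none filed active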
Target sequence (P55055 whole entry, looked up, the tested form may be a part): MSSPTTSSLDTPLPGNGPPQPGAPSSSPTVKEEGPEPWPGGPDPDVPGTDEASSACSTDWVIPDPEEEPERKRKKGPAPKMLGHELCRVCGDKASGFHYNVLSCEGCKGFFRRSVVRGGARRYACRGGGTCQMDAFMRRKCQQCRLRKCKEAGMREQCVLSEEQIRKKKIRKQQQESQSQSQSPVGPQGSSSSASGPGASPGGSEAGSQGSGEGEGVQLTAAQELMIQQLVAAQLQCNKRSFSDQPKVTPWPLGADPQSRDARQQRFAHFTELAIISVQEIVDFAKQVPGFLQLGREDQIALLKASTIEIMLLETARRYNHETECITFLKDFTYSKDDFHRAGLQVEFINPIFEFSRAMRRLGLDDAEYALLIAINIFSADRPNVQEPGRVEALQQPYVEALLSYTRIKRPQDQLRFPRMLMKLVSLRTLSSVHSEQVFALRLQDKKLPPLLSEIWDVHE
Numbers stand for hits; – = inactive; · = no result shown.

SMILES	DAX1 inh-1	ssDAF-12 act	hcDAF-12 act	hgDAF-12 ag	DAX1 inh-2	hgDAF12 ag	LXR ag 2
Cc1ccccc1-c1cc(=O)c2c(O)cccc2o1	–	–	–	–	–	·	·
COc1cc(/C=C/c2nc3ccccc3c(=O)[nH]2)ccc1O	–	–	–	17	3.7	11	–
COC(=O)c1ccc(COc2ccc(/C=N/Nc3cccc(C(=O)O)c3)cc2)cc1	–	1.4	–	17.0	–	13.3	–
COC(=O)c1sc(NC(=O)COc2ccccc2OC)nc1C	–	–	–	–	–	·	·
O=C(N/N=C/c1ccccn1)c1ccncc1	–	–	–	–	–	·	·
CCn1ccc(C(=O)Nc2ccccc2Cl)n1	–	–	–	14	4.3	15	–
Cc1ccc(NC(=O)N2CCC(c3ccccc3)C2)cc1C (stereo unspecified)	5.8	–	–	14.6	3.6	19.2	–
Nc1ccc(-c2nc3ncccc3o2)c(Cl)c1	5.6	–	6.0	18.1	–	15.6	–
Cc1ccc(-n2c(SCC(=O)c3ccc(Br)cc3)nnc2-c2ccncc2)cc1	·	–	–	–	–	·	·
CC(=O)c1cccc(NC(=O)c2ccc3ccccc3c2)c1	–	–	–	19.2	–	17.0	–
O=C(CCl)Nc1ccccc1C(=O)Nc1ccc2c(c1)OCO2	–	–	–	19	–	–	–
COC(=O)[C@]12C[C@H](CC(=O)NCC3CCCCC3)C(=O)N(Cc3ccc(Cl)cc3Cl)C1=C[C@H](C1CCCC1)O[C@@H]2C	·	–	–	–	–	·	·
CCOC(=O)C1=C(C2=CCCCC2)c2ccc(OC)cc2N(S(=O)(=O)C(F)(F)F)C1C(=O)OCC (stereo unspecified)	–	·	·	·	·	·	·
Cc1ccc(C2=NNC3(CCOC(C)(C)C3)S2)cc1 (stereo unspecified)	–	1.0	10.7	16.9	4.0	–	–
O=C(Nc1ccc(O)cc1)c1cc2ccccc2c(=O)s1	–	–	–	13.7	–	–	–
C(=C\c1nccc2c1[nH]c1ccccc12)/c1ccccc1	–	–	–	–	–	·	·
COc1ccc(CNC(=O)[C@@H](Cc2ccccc2)NC(=O)[C@H]2O[C@@H](n3cnc4c(=O)[nH]c(N)nc43)[C@H](O)[C@@H]2O)cc1	·	–	–	–	–	·	·
Cc1ccc(NC(=O)C2CCN(C(=O)NC3CCCCC3)CC2)cc1Cl	–	–	–	–	–	·	·
O=C(Nc1ccc(N2CCCCCC2)cc1)c1ccccc1Cl	–	–	–	17	–	19	–
CC(NC(=O)c1cc2c(=O)n(C)c3ccccc3c2n1C)c1ccc2c(c1)OCCO2 (stereo unspecified)	–	–	–	17	–	–	–
Cc1ccc(Nc2ncccc2C(N)=O)cc1[N+](=O)[O-]	–	–	–	15.7	–	14.3	–
CC1C=CC=CCCC=CC=CC=CC=CC(OC2O[C@H](C)[C@@H](O)[C@H](N)[C@@H]2O)CC(O)C(C(=O)O)C(O)CC(=O)CC(O)C(O)CCC(O)CC(O)CC(O)CC(=O)OC(C)C(C)C1O (stereo partly specified)	·	–	–	–	–	·	·
Cn1nc(-c2ccc(Cl)cc2)c2cc(C(=O)N3CCCC3)sc21	–	–	–	–	–	·	·
CCOC(=O)c1ccc(Nc2ncccc2[N+](=O)[O-])cc1	–	1.7	6.0	18.3	–	18.9	–
O=C(CCc1c[nH]c2ccccc12)Nc1ccc(Oc2cccnc2)cc1	·	–	–	–	–	·	·
SMILES	DAX1 inh-1	ssDAF-12 act	hcDAF-12 act	hgDAF-12 ag	DAX1 inh-2	hgDAF12 ag	LXR ag 2
O=C(CC(NC(=O)OCc1ccccc1)c1nn[nH]n1)OCc1ccccc1 (stereo unspecified)	–	–	–	13.4	–	10.6	–
O=C(CN1C(=O)C(=O)N(CCC2=CCCCC2)C1=O)Nc1ccc(F)cc1F	–	–	–	–	–	·	·
c1ccc(-c2nc(-c3cccnc3)cs2)cc1	–	–	–	–	–	·	·
O=c1cc(-c2ccc(O)cc2)oc2cc(O)cc(O)c12	–	–	–	18.4	3.8	–	–
CC(C)N(CCCNC(=O)Cn1c(=O)c2cccn2c2ccc(F)cc21)Cc1ccccc1	–	–	–	–	–	·	·
Cc1ccc(C(=O)N/C(N)=N/c2nc3ccccc3o2)cc1	–	–	–	–	–	·	·
Cc1ccc(SCC(=O)NCCc2ccc(F)cc2)cc1	–	–	–	–	–	·	·
Nc1c(-c2ccc(Cl)cc2)cnc2c(-c3ccccc3)cnn12	7.8	–	–	14	–	12	–
CCCn1nc(NC(=O)COC)c2cc3cccc(C)c3nc21	–	–	–	14	–	–	–
Cc1cccc(/C=C/c2nc3ccccc3c(=O)[nH]2)c1	–	–	–	18	3.7	21	–
FC(F)(F)c1cnc2c(-c3ccccc3)n[nH]c2c1	·	–	–	14.3	–	–	–
c1ccn2cc(CSc3nnc4ccccn34)nc2c1	–	1.1	–	14.3	3.8	14.5	–
COc1ccccc1NS(=O)(=O)c1cccc(C(=O)N/N=C/c2ccc([N+](=O)[O-])o2)c1	–	–	–	–	–	·	·
COc1ccc(/C=C/c2nnc(NC(C)=O)s2)cc1	–	–	–	14.5	–	16.0	–
CC(=O)NC(=S)Nc1ccc(-c2nc3ccc(C)cc3s2)cc1	–	–	–	15	–	22	–
COCCN(CCOC)Cc1cc(=O)oc2cc(C)cc(C)c12	·	–	–	–	–	·	·
CCN(CC)CCN(C(=O)c1ccc(C(=O)c2ccccc2)cc1)c1nc2cc3c(cc2s1)OCO3	–	–	–	–	–	·	·
COc1ccc(Cc2nc3ccc(C(=O)N4CCCCC4CO)cc3o2)cc1OC (stereo unspecified)	–	–	–	–	–	·	·
O=[N+]([O-])c1cccc(-c2nnc(-c3ccccc3)o2)c1	–	–	–	14	–	16	–
COc1ccccc1C(=O)N/C(=N/c1nc(C)cc(C)n1)Nc1ccccc1	–	–	–	14	–	–	–
Cc1[nH]nc2c1C(c1cccc(C(F)(F)F)c1)NC2=O (stereo unspecified)	·	–	–	–	–	·	·
Cc1ccc(/C=C/C2=NN(C)C(=O)CC2)cc1	–	–	–	14.1	–	15.3	–
Cc1ccc(C)c(NC(=O)c2nc(Cl)ccc2Cl)c1	–	–	–	14	–	–	–
COC(=O)[C@]12C[C@H](CC(=O)NCC34CC5CC(CC(C5)C3)C4)C(=O)N(Cc3ccc4c(c3)OCO4)C1=C[C@H](C(C)C)O[C@@H]2C1CC1	·	–	–	–	–	·	·
Cc1cc(C)nc(NC(=O)c2cc3ccccc3o2)n1	–	–	–	–	–	·	·
C#CCNC(=O)C[C@H]1C[C@@]2(C(=O)OC)C(=C[C@H](C(C)C)O[C@@H]2C2CC2)N(Cc2cccc3ccccc23)C1=O	·	–	–	–	–	·	·
CC(C)N(C)Cc1nnnn1CC(=O)NCCc1cccc(C(F)(F)F)c1	–	–	–	–	–	·	·
CCN(CC)c1ccc(C=N/C(C#N)=C(\N)C#N)cc1	–	–	–	15.2	–	–	–
